Read-out in assay [1]: E-selectin (Homo sapiens) (UniProt P16581)
The assay is described as follows: BSK_3C_Eselectin: BioMAP Diversity Plus: 3C Assay for Eselectin Biomarker Activity (AID 2283015).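 On outcome: cell surface E-selectin protein quantified by ELISA 24 h after dosing.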 The conditions noted are these: primary human endothelial cells (HUVEC); actives raise or lower the signal. The method, boiled down:
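E-selectin ELISA readout, fitted bidirectionally relative to DMSO, taken 24 h post-dosing in HUVEC cultures of the 3C system. Overt cytotoxicity tracked with sulforhodamine B staining of parallel wells.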

Read-out in assay [2]: Interleukin-1 alpha (IL1a), IL1A (gene 3552)
Description: BSK_BE3C_IL1a: BioMAP Diversity Plus: BE3C Assay for Interleukin-1 alpha (IL1a) Biomarker Activity (AID 2283016). The conditions noted are these: primary human bronchial epithelial cells; actives raise or lower the signal. The method, boiled down: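 BE3C primary human bronchial epithelium; cpd 24 h; IL-1a by ELISA; bidirectional fit vs DMSO; parallel SRB (0.1% SRB, 10% TCA fix, 560 nm) for cytotoxicity.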

Read-out in assay [3]: Monocyte Chemoattractant Protein-1 (MCP1), CCL2 (gene 6347)
The assay is described as follows: BSK_3C_MCP1: BioMAP Diversity Plus: 3C Assay for Monocyte Chemoattractant Protein-1 (MCP1) Biomarker Activity (AID 2283017). Particulars: primary human endothelial cells (HUVEC); actives raise or lower the signal. The method, boiled down: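 MCP-1 was measured by ELISA 24 h after dosing in primary HUVEC 3C cultures and fitted in both directions relative to DMSO; cytotoxicity was checked by SRB total-protein staining in parallel wells.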

Read-out in assay [4]: Monocyte Chemoattractant Protein-1 (MCP1), CCL2 (gene 6347)
The assay is described as follows: BSK_4H_MCP1: BioMAP Diversity Plus: 4H Assay for Monocyte Chemoattractant Protein-1 (MCP1) Biomarker Activity (AID 2283018). The conditions noted are these: primary human endothelial cells (HUVEC); actives raise or lower the signal. The method, boiled down: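 ELISA read-out of MCP-1 from human vascular endothelial primary cells taken at 24 hours after compound exposure. Activity was fitted in both directions relative to DMSO, which served as negative control.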

Read-out in assay [5]: Human Leukocyte Antigen - DR isotype (HLADR), HLA-DRA (gene 3122)
The assay is described as follows: BSK_3C_HLADR: BioMAP Diversity Plus: 3C Assay for Human Leukocyte Antigen - DR isotype (HLADR) Biomarker Activity (AID 2283019).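 On outcome: ELISA of cell-surface HLA-DR on HUVEC 24 h after dosing.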 Particulars: primary human endothelial cells (HUVEC); actives raise or lower the signal. The method, boiled down: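 Bidirectional fitting against DMSO was applied to the HLA-DR ELISA signal from human umbilical vein endothelial cells, 24 h post-dose. Cytotoxicity came from parallel SRB total-protein staining; 3C proliferation was counted by SRB at 48 h.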

Read-out in assay [6]: Interleukin-8 (IL8), CXCL8 (gene 3576)
Description: BSK_3C_IL8: BioMAP Diversity Plus: 3C Assay for Interleukin-8 (IL8) Biomarker Activity (AID 2283020). The conditions noted are these: primary human endothelial cells (HUVEC); actives raise or lower the signal. The method, boiled down: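 ELISA read-out of IL-8 from human umbilical vein endothelium, measured 24 h after chemical dosing. Activity is expressed relative to DMSO negative control, with both increases and decreases fitted.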

Read-out in assay [7]: Monokine induced gamma interferon (MIG), CXCL9 (gene 4283)
The assay is described as follows: BSK_3C_MIG: BioMAP Diversity Plus: 3C Assay for Monokine induced gamma interferon (MIG) Biomarker Activity (AID 2283021). The conditions noted are these: primary human endothelial cells (HUVEC); actives raise or lower the signal. The method, boiled down: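 Read-out is ELISA detection of MIG on human umbilical vein endothelial cells, taken 24 h after dosing. Gain or loss of signal was scored relative to DMSO controls using bidirectional curve fitting.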

The target in assay [8] is human Vitamin D Receptor (VDR), VDR (gene 7421) (UniProt P11473). Description: ATG_VDR_TRANS: Attagene TRANS-FACTORIAL HepG2 Assay for human Vitamin D Receptor (VDR) (AID 2283022; active means hit-call score of the fitted dose curve at least 0.9, where 1 is the maximum). The method, boiled down: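 Transactivation by an exogenous VDR-Gal4 chimera in transiently transfected HepG2 cells was measured as reporter transcript level 24 hours after chemical treatment. RT-PCR products were analysed by capillary electrophoresis and fitted in the positive direction relative to DMSO.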
human Vitamin D Receptor (VDR), VDR (gene 7421), sequence (P11473 whole entry, looked up, the tested form may be a part): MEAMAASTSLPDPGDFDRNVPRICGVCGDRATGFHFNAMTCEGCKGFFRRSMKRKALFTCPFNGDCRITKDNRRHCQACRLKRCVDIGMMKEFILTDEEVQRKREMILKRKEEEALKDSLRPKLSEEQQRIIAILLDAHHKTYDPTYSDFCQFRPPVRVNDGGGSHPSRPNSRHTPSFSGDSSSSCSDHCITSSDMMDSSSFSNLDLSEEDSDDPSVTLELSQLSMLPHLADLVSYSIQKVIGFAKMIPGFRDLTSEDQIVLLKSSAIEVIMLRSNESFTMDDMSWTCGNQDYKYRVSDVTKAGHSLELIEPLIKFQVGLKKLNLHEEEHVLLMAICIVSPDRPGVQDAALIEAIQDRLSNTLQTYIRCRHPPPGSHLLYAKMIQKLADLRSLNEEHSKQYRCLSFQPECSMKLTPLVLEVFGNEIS

Assay [9] in a line: BSK_3C_SRB: Viability Assessment in the BioMAP Diversity Plus: 3C Assay (AID 2283023).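 Further: fitted both ways against DMSO so a hit may be signal rise or drop.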 The conditions noted are these: primary human endothelial cells (HUVEC). The method, boiled down:
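Cytotoxicity readout in parallel HUVEC 3C cultures: after 24 h compound exposure, cells fixed with 10% TCA, stained with 0.1% SRB and read at 560 nm. Gain or loss relative to DMSO fitted.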

Read-out in assay [10]: Matrix Metallopeptidase 1 (MMP1), MMP1 (gene 4312)
The assay is described as follows: BSK_BE3C_MMP1: BioMAP Diversity Plus: BE3C Assay for Matrix Metallopeptidase 1 (MMP1) Biomarker Activity (AID 2283024). Particulars: primary human bronchial epithelial cells; actives raise or lower the signal. The method, boiled down:
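Human bronchial epithelial cells (BE3C system) exposed to compound for 24 h; MMP1 then quantified by ELISA. Activity was fitted in both directions relative to DMSO.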

Results on 23 compounds are retold here after PubChem BioAssay (EPA / NIEHS).

The structures appear in SMILES notation. Inconclusive results are not listed. Calls of active or inactive are those of the source. How the source made its calls, unless noted: active means hit-call score of the fitted dose curve at least 0.9, where 1 is the maximum; inactive means score below 0.9.

One may read the AC50 as the midpoint of the concentration-response curve, whichever way the signal moves.

E-selectin (Homo sapiens), sequence (P16581 whole entry, looked up): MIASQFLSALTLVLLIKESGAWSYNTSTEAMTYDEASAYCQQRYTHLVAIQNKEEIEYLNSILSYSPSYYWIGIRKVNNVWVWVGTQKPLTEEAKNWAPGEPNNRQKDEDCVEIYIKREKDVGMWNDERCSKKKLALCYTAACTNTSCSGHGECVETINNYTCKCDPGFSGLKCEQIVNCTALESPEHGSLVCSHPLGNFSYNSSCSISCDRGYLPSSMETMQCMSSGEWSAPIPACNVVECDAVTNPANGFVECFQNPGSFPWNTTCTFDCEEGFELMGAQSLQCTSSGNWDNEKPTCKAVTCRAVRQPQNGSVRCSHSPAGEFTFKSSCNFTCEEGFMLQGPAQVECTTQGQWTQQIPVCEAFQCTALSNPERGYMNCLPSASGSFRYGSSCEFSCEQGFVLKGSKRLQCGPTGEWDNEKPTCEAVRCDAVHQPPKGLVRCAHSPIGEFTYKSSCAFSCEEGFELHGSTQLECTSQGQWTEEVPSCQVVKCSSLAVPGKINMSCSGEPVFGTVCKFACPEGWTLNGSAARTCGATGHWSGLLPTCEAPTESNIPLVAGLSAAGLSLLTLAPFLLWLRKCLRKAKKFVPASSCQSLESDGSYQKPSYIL

Take `S=c1[nH]c2ccccc2s1`: the result in assay [1], in assay [2], in assay [3], in assay [4], in [5] and in assay [6] was inactive. The result in assay [7], in assay [8], in assay [9] and in [10] was inactive.
Take `CCCCOC(=O)CCCCC(=O)OCCCC`: the result in assay [1], in assay [2], in assay [3], in [4], in assay [5] and in [6] was inactive. For the same compound, the outcome in assay [7] and in assay [8] was inactive.
In the case of `CCc1cc(C2=C(C(=O)O)N(c3ccccc3C(F)(F)F)S(=O)(=O)c3ccccc32)cc2c1OCO2`, the outcome in [1], in assay [2], in [3], in assay [4], in assay [6] and in assay [7] was inactive. In addition, the call in assay [8] and in assay [9] was inactive. For the same compound, the AC50 in [5] was 24.8 µM (active).
Take `NC(=Nc1ccccc1)Nc1ccccc1`: the outcome in assay [1], in assay [2], in assay [3], in [4], in assay [5] and in assay [6] was inactive.
Take `COC(=O)CCCC(=O)OC`: the result in assay [1], in assay [2], in [3], in assay [4], in assay [5] and in [6] was inactive. Further, the result in assay [7], in assay [8] and in assay [9] was inactive.
As to `c1ccc2occc2c1`, the result in assay [1], in [2], in [3], in [4], in assay [5] and in [6] was inactive. Further, the result in assay [7] was inactive.
Take `CC(C)(C)c1ccccc1`: the outcome in assay [1], in [2], in assay [3], in assay [4], in [5] and in assay [6] was inactive. The result in assay [7], in [8] and in assay [9] was inactive.
As for `CCC(C)N(C)C(=O)c1cc2ccccc2c(-c2ccccc2Cl)n1` (configuration not stated), the result in [1], in [2], in assay [3], in assay [4], in assay [5] and in assay [6] was inactive. In addition, the result in assay [7], in [8] and in assay [9] was inactive.
In the case of `CC(=O)S[C@H](C(=O)N[C@H]1Cc2ccccc2[C@H]2CCC[C@@H](C(=O)O)N2C1=O)C(C)C`, the result in assay [1], in assay [2], in assay [3], in [4], in [5] and in [6] was inactive. In addition, in [7], the result was inactive.
For the compound `CC1=C(C)S(=O)(=O)CCS1(=O)=O`, the result in assay [1], in assay [2], in assay [3], in [4], in assay [5] and in [6] was inactive. Further, the result in assay [7] was inactive.
Take `CCCCC(CC)COP(=O)(OCC(CC)CCCC)OCC(CC)CCCC` (configuration not stated): the result in assay [1], in assay [2], in [7], in assay [8] and in assay [10] was inactive. Moreover, the concentration at half-maximal activity (AC50) in [3] was 18.2 µM (active); in assay [4], 20 µM (active); in assay [5], 20 µM (active); in assay [6], 14 µM (active); in [9] it was 20 µM (active).
For `CC(COCC(C)OC(=O)c1ccccc1)OC(=O)c1ccccc1` (configuration not stated), the outcome in assay [1], in [2], in [3], in [4], in assay [5] and in assay [6] was inactive. Also, the outcome in assay [7] and in assay [8] was inactive.
On to `O=C1NC(=O)C(c2ccccc2)(c2ccccc2)N1`, for which the result in assay [1], in [2], in assay [3], in assay [4], in [5] and in [6] was inactive.
On to `Cc1cn([C@H]2C=C[C@@H](CO)O2)c(=O)[nH]c1=O`, for which the outcome in assay [1], in [2], in assay [3], in assay [4], in assay [5] and in [6] was inactive. Also, the outcome in assay [7], in assay [8], in assay [9] and in assay [10] was inactive.
`CC(=O)[C@@]1(O)CC[C@H]2[C@@H]3CCC4=CC(=O)CC[C@]4(C)[C@H]3CC[C@@]21C`: the result in [1], in assay [2], in assay [3], in assay [4], in assay [5] and in assay [6] was inactive. Besides, the outcome in assay [7] and in [8] was inactive.
Take `O=C(O)c1[nH]n(-c2ccc(S(=O)(=O)O)cc2)c(=O)c1N=Nc1ccc(S(=O)(=O)O)cc1`: the outcome in assay [1], in [2], in [3], in assay [4], in assay [5] and in assay [6] was inactive. The result in [7] and in [8] was inactive.
Consider `COc1ccc(OC(F)(F)F)cc1CN[C@H]1CCCN[C@H]1c1ccccc1`, for which the AC50 in assay [1] was 9.58 µM (active); in assay [3], 20 µM (active); in [5], 32.8 µM (active); in assay [9], 15 µM (active). Further, the result in [2], in [4], in assay [6], in assay [7] and in assay [8] was inactive.
Consider `OCC(CO)n1cnc(-c2ccc(F)cc2)c1-c1ccnc(Oc2ccccc2)n1`, for which the result in [1], in assay [2] and in assay [4] was inactive. Besides, the concentration at half-maximal activity (AC50) in [3] was 1.08 µM (active); in [5], 0.254 µM (active); in [6], 0.852 µM (active).
For the compound `CC(=O)CC(c1ccccc1)c1c(O)c2ccccc2oc1=O` (configuration not stated), the outcome in assay [1], in [2], in assay [3], in [4], in assay [5] and in [6] was inactive. Moreover, the result in [7], in [8] and in assay [9] was inactive.
For `CC(C)c1cccc(C(C)C)c1NC(=O)NS(=O)(=O)c1cc(C(C)(C)O)co1`, the outcome in assay [1], in [2], in [3], in assay [4], in assay [5] and in [6] was inactive. Besides, the result in assay [7] and in [8] was inactive.
Consider `O=NO`, for which the result in assay [1], in [2], in [3], in [4], in assay [5] and in assay [6] was inactive. The outcome in [7] and in assay [8] was inactive.
Consider `CN(C)CCCN(C)CCCN(C)C`, for which the result in [1], in assay [2], in assay [3], in assay [4], in assay [5] and in assay [6] was inactive.
For the compound `Oc1ccccc1O`, the concentration at half-maximal activity (AC50) in [1] is 1.73 µM (active); in assay [3], 4.66 µM (active); in assay [5], 5.45 µM (active); in [9] it was 4.44 µM (active). In addition, the outcome in [2], in assay [4], in assay [6], in assay [7], in assay [8] and in assay [10] was inactive.
